From ChEMBL document CHEMBL3988442, “University of Dundee, Small-Polar-MMV Screening Library” (2021) come the findings set out here.

For some of these results: Measured potencies and affinities stand elsewhere.

Holding throughout (parameters): scale not given: direction of the effect not stated beside the values
The target in assay [1] is Protein translocase subunit SecA (Escherichia coli (strain K12)) (UniProt P10408). The experiment in a line: Assay to Identify E. coli SecA ATPase Inhibitors. In kind it is functional. The following applies: 30 µM.
Assay [2] has as its target T1, Ubiquitin-activating enzyme e1, putative (Leishmania donovani (strain BPK282A1)) (UniProt E9BSI1).
T1 sequence (whole entry): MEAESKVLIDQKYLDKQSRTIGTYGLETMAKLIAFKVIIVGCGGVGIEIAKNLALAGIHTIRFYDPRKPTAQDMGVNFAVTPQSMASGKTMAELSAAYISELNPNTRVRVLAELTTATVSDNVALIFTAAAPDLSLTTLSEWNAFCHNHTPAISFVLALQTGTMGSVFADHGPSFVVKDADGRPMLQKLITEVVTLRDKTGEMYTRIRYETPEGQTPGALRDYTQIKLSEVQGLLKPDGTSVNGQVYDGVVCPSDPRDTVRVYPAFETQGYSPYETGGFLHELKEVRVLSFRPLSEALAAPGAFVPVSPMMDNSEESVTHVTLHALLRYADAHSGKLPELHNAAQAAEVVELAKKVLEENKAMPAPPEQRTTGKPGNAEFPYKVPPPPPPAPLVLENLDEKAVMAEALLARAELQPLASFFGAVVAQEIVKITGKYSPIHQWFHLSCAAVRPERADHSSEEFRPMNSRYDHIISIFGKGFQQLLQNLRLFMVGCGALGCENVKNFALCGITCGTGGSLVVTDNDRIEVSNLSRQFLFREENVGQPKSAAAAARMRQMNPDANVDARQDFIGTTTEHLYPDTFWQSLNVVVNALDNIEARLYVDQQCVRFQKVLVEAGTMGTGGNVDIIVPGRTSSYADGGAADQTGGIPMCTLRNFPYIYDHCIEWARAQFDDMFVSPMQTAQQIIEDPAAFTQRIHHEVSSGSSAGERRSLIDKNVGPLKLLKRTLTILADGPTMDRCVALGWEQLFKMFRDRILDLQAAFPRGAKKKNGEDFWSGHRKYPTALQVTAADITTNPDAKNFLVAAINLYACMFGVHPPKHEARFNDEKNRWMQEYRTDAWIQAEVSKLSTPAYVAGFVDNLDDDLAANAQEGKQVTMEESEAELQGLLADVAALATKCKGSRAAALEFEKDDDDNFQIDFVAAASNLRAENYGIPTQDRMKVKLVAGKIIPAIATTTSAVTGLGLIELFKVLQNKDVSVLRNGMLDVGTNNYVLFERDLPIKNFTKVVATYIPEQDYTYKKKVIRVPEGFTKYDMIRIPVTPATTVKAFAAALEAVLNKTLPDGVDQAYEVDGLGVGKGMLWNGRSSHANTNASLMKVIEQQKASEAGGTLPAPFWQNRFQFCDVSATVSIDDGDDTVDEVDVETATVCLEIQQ
The experiment in a line: Leishmania donovani Ubiquitin Activating Enzyme (LdE1). In kind it is functional. The following applies: 30 µM.

The target in assay [3] is AMP-activated protein kinase, AMPK (Homo sapiens) (UniProt P54646+O43741+P54619+Q9UGJ0+Q9Y478+Q13131+Q9UGI9). Briefly: AMP-dependent Kinase enzyme assay. An in vitro enzyme assay that detects ADP turnover that is directly proportional to AMPK activity. This uses naive AMPK that is activated during the assay with MK-8722. In kind it is functional. Particulars: 30 µM.
Assay [4] concerns the target Sialic acid-binding Ig-like lectin 9 (Homo sapiens) (UniProt Q9Y336). Briefly: Hs-Siglec9 ALPHAscreen SOP 20170721. The following applies: 10 µM.
The subject of assay [5] is Trypanosoma cruzi. Briefly: Trypanosoma cruzi phosphomannomutase and mannose-1-phosphate guanylyltransferase assay. In kind it is functional. Particulars: 10 µM.
Assay [6] has as its target T2, Arginase-2, mitochondrial (Homo sapiens) (UniProt P78540).
T2 sequence (whole entry): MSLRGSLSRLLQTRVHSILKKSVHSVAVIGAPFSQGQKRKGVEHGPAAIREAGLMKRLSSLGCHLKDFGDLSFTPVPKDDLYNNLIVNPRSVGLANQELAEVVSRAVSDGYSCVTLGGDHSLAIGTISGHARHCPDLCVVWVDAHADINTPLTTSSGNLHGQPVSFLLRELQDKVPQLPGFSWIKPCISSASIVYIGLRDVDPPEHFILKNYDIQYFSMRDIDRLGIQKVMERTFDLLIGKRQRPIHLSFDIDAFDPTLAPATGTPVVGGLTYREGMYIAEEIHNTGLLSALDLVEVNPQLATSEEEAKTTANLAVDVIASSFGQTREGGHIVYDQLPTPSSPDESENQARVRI
Briefly: in vitro enzyme assay to detect the production of urea directly proportional to the activity of Arginase II. Note: in the data most compounds retested in dose-response had high values. In kind it is functional. Particulars: 33.3 µM.

The target in assay [7] is T3, Proteasome subunit beta (Trypanosoma cruzi) (UniProt O96673).
T3 sequence (whole entry): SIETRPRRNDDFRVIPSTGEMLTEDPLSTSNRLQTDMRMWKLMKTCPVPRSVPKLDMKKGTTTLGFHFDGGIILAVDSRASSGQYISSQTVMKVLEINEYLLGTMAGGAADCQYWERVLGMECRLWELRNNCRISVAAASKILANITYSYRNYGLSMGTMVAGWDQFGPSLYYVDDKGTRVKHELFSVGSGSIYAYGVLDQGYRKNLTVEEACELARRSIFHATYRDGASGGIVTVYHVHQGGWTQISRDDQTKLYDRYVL
Briefly: Trypanosoma cruzi proteasome chymotrypsin-like activity (TcProtChymo) assay. Note: in the data most compounds retested in dose-response had high values. In kind it is functional. The following applies: 9.37 µM.

For assay [8], the species on record is Homo sapiens. The experiment in a line: To identify inhibition of the IFN signalling (Jak-Stat) pathway via expression of an eGFP reporter gene under the control of an IFN-stimulated response element (ISRE) containing MxA promoter. In kind it is functional. The following applies: 30 µM. A general note: Reporter assays use an easily measured gene product as a stand-in for the process of interest.

Assay [9] deals with T4, Tyrosyl-tRNA synthetase, putative (Trypanosoma cruzi (strain CL Brener)) (UniProt Q4DSP6).
T4 sequence (whole entry): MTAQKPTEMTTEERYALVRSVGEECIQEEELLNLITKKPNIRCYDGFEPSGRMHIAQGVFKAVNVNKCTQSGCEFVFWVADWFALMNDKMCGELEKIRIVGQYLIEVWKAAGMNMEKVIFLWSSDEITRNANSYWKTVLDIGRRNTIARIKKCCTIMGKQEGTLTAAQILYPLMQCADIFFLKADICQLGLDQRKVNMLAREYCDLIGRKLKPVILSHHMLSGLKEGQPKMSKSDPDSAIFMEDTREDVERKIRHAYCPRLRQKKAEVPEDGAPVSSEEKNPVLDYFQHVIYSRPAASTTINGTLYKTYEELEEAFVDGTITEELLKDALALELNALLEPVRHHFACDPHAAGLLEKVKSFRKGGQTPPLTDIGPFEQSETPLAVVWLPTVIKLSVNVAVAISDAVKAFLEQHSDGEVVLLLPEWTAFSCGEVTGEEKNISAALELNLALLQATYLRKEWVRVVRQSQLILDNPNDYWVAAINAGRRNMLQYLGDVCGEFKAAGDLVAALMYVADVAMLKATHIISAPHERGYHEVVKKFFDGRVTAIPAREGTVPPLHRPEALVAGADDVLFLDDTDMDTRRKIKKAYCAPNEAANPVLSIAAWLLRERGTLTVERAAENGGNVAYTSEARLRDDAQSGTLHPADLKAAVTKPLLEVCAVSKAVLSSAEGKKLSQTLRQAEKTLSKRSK
The experiment in a line: Trypanosoma cruzi tyrosyl tRNA synthetase (TcYRS) _High Tyrosine SOP. Note: in the data most compounds retested in dose-response had high values. The following applies: 30 µM. In kind it is functional.

The target in assay [10] is T4, Tyrosyl-tRNA synthetase, putative (Trypanosoma cruzi (strain CL Brener)). Briefly: Trypanosoma cruzi tyrosyl tRNA synthetase (TcYRS) SOP. In kind it is functional. The following applies: 30 µM.
Assay [11] deals with Chromo domain-containing protein 1 (Saccharomyces cerevisiae (strain ATCC 204508 / S288c) (Baker's yeast)) (UniProt P32657). Briefly: ScCHD-1 Enzyme Inhibition Assay. Note: in the data most compounds retested in dose-response had high values. Particulars: 30 µM. In kind it is functional.
Chromo domain-containing protein 1 (Saccharomyces cerevisiae (strain ATCC 204508 / S288c) (Baker's yeast)), sequence (P32657 whole entry, the tested form may be a part): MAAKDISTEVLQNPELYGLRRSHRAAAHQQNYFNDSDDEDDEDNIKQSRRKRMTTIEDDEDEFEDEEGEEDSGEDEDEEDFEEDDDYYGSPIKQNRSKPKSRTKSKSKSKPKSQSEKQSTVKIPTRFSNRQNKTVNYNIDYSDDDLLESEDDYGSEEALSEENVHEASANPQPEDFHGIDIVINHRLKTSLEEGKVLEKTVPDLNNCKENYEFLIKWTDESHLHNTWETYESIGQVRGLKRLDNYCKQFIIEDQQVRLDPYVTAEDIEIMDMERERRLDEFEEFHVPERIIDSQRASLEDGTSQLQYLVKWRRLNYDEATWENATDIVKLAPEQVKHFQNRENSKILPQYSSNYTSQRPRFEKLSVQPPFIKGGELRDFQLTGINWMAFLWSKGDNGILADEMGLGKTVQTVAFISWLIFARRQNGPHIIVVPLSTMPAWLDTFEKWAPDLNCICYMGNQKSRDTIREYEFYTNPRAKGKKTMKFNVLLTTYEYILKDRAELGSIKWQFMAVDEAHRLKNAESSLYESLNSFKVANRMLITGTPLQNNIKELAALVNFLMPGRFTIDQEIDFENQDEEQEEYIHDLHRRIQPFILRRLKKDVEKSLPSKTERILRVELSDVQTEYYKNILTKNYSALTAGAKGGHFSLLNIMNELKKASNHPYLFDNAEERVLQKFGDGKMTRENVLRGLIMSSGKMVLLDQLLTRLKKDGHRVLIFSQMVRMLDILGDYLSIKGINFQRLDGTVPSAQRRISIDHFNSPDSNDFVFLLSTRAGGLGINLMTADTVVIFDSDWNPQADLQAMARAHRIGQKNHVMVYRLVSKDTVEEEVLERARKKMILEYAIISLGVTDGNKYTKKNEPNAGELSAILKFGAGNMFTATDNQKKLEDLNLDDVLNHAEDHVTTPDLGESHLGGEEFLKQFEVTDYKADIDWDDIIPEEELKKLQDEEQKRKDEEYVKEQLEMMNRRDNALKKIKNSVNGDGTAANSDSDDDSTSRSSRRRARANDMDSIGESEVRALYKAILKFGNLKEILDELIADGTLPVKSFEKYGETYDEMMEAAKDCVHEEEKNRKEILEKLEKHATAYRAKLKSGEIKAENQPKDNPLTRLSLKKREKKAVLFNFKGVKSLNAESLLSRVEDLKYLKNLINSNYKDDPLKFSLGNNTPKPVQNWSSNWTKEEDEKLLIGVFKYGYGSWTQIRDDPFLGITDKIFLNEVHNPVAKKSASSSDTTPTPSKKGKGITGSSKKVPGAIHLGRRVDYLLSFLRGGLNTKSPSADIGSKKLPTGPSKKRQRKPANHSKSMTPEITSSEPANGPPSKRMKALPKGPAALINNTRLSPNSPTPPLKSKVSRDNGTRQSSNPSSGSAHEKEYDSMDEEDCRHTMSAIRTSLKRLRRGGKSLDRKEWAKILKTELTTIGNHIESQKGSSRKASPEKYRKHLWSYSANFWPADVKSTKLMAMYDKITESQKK

Protein translocase subunit SecA (Escherichia coli (strain K12)), sequence (P10408 whole entry): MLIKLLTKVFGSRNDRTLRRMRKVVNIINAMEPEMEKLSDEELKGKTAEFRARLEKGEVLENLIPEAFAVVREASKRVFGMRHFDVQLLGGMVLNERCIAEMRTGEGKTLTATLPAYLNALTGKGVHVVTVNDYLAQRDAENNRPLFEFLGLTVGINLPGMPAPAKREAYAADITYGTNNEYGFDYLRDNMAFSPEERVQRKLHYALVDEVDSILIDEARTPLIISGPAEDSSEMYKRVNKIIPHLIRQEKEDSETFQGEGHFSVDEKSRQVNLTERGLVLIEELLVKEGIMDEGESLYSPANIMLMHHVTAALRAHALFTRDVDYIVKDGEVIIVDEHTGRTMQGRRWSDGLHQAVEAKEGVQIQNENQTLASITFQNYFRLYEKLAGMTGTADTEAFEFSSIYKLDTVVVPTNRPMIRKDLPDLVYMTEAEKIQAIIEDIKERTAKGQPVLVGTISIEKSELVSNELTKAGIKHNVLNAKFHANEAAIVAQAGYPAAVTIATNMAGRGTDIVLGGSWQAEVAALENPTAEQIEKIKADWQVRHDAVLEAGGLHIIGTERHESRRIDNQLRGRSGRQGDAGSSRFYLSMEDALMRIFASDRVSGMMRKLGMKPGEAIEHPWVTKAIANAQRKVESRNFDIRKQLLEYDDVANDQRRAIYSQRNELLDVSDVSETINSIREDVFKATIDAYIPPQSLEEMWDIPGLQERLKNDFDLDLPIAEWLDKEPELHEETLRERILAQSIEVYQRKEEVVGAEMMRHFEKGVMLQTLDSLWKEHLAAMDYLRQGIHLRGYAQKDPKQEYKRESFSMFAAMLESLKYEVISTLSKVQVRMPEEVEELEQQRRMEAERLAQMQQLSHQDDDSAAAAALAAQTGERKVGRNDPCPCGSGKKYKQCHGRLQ
Sialic acid-binding Ig-like lectin 9 (Homo sapiens), sequence (Q9Y336 whole entry): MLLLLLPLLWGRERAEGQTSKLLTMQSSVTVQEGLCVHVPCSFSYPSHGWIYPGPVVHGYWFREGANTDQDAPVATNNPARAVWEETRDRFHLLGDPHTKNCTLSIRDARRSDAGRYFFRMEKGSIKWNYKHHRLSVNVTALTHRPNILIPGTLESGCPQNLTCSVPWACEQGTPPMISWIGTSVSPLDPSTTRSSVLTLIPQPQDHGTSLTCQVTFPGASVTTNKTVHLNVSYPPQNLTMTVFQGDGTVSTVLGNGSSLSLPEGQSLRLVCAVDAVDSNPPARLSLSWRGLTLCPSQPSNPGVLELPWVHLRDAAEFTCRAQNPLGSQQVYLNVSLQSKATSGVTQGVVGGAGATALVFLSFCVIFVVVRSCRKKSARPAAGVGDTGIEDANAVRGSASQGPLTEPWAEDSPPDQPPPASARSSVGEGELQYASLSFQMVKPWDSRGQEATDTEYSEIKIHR

As for `CC(C)NC(=O)N1CCC2(CC(C(=O)NCc3cccnc3)=NO2)C1` (stereo unspecified), the Percent Effect in assay [1] is -0.964%; in assay [2], 2.67%; in assay [3], 4.37%; in [4], 10.3%; in assay [5], -5.99%; in assay [6] it was -2.69%. Further, the Percent Effect in assay [7] was 8.89%; in assay [8], 8.43%; in [9], -3.12%; in [10], 0%; in assay [11], 1.61%.

Consider `CCN(CCn1cccn1)Cc1nc(-c2ccccc2F)oc1C`, for which the Percent Effect is -1.08% in assay [1]; -6.94% in assay [2]; -5.26% in assay [3]; -5.94% in assay [4]; -0.68% in [5]; -0.883% in assay [6]. Also, the Percent Effect in assay [7] was 5.61%; in [8], 7.62%; in assay [9], 1.05%; in [10] it was 0%; in assay [11], 2.51%.

Take `c1ccc2sc(CN3CCOC(Cn4cccn4)C3)nc2c1` (stereo unspecified): the Percent Effect in assay [1] is -6.08%; in assay [2], 5.41%; in assay [3] it was -3.49%; in assay [4], 1.12%; in assay [5] it was -4.06%; in assay [6], -2%. In addition, the Percent Effect in assay [7] was 0%; in [8], 24.4%; in assay [9], -0.493%; in assay [10] it was -8.64%; in assay [11], -0.731%.

Regarding `CCc1n[nH]c(C2CN(Cc3nccn3CC)CCO2)n1` (stereo unspecified), the Percent Effect in assay [1] is -0.0966%; in assay [2] it was 20.8%; in assay [3], -2.5%; in assay [4], -14.5%; in [5] it was 2.45%; in assay [6], 6.53%. Further, the Percent Effect in assay [7] is 9.62%; in assay [8] it was 7.94%; in assay [9], 12.4%; in [10] it was 25.9%; in assay [11] it was -16.2%.

Turning to `COc1ccccc1CNC(=O)Cn1ncc2c1c(C)nn2C`, the Percent Effect is -2.51% in assay [1]; 6.67% in assay [2]; 1.32% in assay [3]; 6.52% in assay [4]; -7.86% in [5]; -15% in assay [6]. For the same molecule, the Percent Effect in assay [7] was 12.8%; in assay [8] it was -0.504%; in assay [9], 5.29%; in assay [10] it was 7.69%; in [11], -9.43%.

Turning to `COCCCN1CCCN(C(C)C(=O)Nc2cccc(I)c2)CC1` (stereo unspecified), the Percent Effect was -5.27% in assay [1]; -5.41% in assay [2]; 1.61% in [3]; 1.25% in [4]; -7.42% in assay [5]; -5% in assay [6]. The Percent Effect was 15.1% in [7]; -8.39% in assay [8]; 1.98% in [9]; -3.66% in assay [10]; -0.402% in [11].

On to `CCCn1nc(C2CCNCC2)n(Cc2ccccc2)c1=O`, for which the Percent Effect in [1] is -2.26%; in assay [2], 13.5%; in [3], -3.97%; in assay [4] it was 17%; in [5], 7.34%; in assay [6] it was -5.71%. In addition, the Percent Effect in assay [7] was 10.2%; in assay [8] it was 0.924%; in [9], 5.82%; in assay [10], 14.6%; in assay [11], -1.76%.

As to `Cc1nnc(N2CCOC(Cn3cccn3)C2)c(C#N)c1C` (stereo unspecified), the Percent Effect was -1.71% in assay [1]; -5.26% in assay [2]; -36.6% in assay [3]; 1.01% in [4]; 2.26% in assay [5]; 4.21% in assay [6]. The Percent Effect in [7] was -0.334%; in assay [8] it was -3.56%; in assay [9], 2.45%; in [10], 0%; in assay [11] it was -0.172%.

For the molecule `CCCNC(=O)c1cc2c(nc1O)CCC(C)C2` (stereo unspecified), the Percent Effect was -3.98% in assay [1]; 14.7% in assay [2]; 2.01% in assay [3]; -2.15% in assay [4]; 5.5% in assay [5]; -13.9% in assay [6]. Further, the Percent Effect is 9.06% in [7]; -2.51% in assay [8]; 6.35% in assay [9]; 10.3% in assay [10]; -8.5% in [11].

Turning to `O=C(NCc1cccnc1)C1=NOC2(CCN(S(=O)(=O)C3CC3)C2)C1` (stereo unspecified), the Percent Effect was -5.43% in assay [1]; 13.3% in [2]; -3.17% in assay [3]; -2.3% in assay [4]; 4.25% in [5]; -41.4% in assay [6]. In addition, the Percent Effect in [7] is 5.81%; in assay [8], -3.44%; in assay [9], -3.12%; in assay [10] it was 2.5%; in [11] it was -6.85%.

As for `Cn1ncc2c(=O)[nH]c(CN(Cc3ccco3)C3CCCC3)nc21`, the Percent Effect in assay [1] is -5.65%; in assay [2], 23.4%; in assay [3] it was -6.78%; in assay [4] it was 6.27%; in assay [5] it was 2.81%; in assay [6], -1.42%. For the same molecule, the Percent Effect was 14.7% in [7]; 6.82% in assay [8]; 2.91% in [9]; 24.4% in assay [10]; -9.65% in assay [11].
